In PubChem BioAssay (EPA / NIEHS):
Records with an inconclusive call do not appear. The source made the active and inactive calls. Rule for the calls: active = hit-call score of the fitted dose curve at least 0.9, where 1 is the maximum; inconclusive = response in the unintended direction; inactive = score below 0.9.

What follows are molecules tested against human Phosphodiesterase 10 (PDE10), PDE10A (gene 10846) (UniProt Q9Y233) (assay: NVS_ENZ_hPDE10: NovaScreen (NVS) Enzymatic Assay for human Phosphodiesterase 10 (PDE10) (AID 2283195)).
human Phosphodiesterase 10 (PDE10), PDE10A (gene 10846), sequence (Q9Y233 whole entry, looked up): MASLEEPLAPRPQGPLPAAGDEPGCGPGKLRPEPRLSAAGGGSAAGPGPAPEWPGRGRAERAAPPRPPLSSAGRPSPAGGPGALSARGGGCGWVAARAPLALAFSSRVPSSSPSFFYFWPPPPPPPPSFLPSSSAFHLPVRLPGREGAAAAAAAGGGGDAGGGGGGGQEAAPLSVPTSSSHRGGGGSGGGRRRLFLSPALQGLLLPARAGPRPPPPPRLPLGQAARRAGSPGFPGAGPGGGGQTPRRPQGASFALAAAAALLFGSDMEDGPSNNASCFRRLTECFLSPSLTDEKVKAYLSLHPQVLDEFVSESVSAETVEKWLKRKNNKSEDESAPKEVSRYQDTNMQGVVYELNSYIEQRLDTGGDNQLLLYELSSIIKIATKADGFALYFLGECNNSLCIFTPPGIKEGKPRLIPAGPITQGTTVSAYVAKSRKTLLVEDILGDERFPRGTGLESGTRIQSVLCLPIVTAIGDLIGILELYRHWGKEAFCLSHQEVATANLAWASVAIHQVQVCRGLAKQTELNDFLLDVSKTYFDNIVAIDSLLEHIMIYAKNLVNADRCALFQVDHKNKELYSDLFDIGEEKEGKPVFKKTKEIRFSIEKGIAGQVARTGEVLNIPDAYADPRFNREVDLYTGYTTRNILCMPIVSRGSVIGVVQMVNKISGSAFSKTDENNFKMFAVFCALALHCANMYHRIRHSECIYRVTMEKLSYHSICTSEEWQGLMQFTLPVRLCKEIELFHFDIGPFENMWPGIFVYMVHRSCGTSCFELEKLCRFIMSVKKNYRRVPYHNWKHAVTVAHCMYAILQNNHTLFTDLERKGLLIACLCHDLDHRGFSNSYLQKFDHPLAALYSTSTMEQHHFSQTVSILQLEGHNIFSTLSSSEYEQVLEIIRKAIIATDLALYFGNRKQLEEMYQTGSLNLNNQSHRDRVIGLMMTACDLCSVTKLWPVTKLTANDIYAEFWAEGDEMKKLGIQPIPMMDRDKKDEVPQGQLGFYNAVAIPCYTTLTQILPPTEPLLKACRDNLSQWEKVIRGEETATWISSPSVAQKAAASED
How it was run: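 Biochemical single-readout PDE10A assay, cell-free, extracted protein. Compounds first screened at 25 uM in duplicate, hits then titrated to 50 uM max. Activity measured after 1 h; loss-of-signal fitted against DMSO negative control.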

Row | SMILES | outcome | AC50
1 | CC(C)(O)c1ccc(CNC(=O)c2cccnc2Oc2ccc(F)cc2)cc1 | inactive | –
2 | CCCCc1nc2cccnc2n1Cc1ccc(-c2ccccc2-c2nnn[nH]2)cc1 | – | 13 µM (active)
3 | C/C=C/C=C/C(=O)O | inactive | –
4 | CN(C)CCCN(C)CCCN(C)C | inactive | –
5 | COc1ccc(OC(F)(F)F)cc1CN[C@H]1CCCN[C@H]1c1ccccc1 | inactive | –
6 | CCc1cc(C2=C(C(=O)O)N(c3ccccc3C(F)(F)F)S(=O)(=O)c3ccccc32)cc2c1OCO2 | inactive | –
7 | CCCCOC(=O)CCCCC(=O)OCCCC | inactive | –

Each molecule was assayed against human Phosphoinositide 3-kinase alpha (PI3Ka), PIK3CA (gene 5290) (UniProt P42336) (assay: NVS_ENZ_hPI3Ka: NovaScreen (NVS) Enzymatic Assay for human Phosphoinositide 3-kinase alpha (PI3Ka) (AID 2283196)).
human Phosphoinositide 3-kinase alpha (PI3Ka), PIK3CA (gene 5290), sequence (P42336 whole entry, looked up): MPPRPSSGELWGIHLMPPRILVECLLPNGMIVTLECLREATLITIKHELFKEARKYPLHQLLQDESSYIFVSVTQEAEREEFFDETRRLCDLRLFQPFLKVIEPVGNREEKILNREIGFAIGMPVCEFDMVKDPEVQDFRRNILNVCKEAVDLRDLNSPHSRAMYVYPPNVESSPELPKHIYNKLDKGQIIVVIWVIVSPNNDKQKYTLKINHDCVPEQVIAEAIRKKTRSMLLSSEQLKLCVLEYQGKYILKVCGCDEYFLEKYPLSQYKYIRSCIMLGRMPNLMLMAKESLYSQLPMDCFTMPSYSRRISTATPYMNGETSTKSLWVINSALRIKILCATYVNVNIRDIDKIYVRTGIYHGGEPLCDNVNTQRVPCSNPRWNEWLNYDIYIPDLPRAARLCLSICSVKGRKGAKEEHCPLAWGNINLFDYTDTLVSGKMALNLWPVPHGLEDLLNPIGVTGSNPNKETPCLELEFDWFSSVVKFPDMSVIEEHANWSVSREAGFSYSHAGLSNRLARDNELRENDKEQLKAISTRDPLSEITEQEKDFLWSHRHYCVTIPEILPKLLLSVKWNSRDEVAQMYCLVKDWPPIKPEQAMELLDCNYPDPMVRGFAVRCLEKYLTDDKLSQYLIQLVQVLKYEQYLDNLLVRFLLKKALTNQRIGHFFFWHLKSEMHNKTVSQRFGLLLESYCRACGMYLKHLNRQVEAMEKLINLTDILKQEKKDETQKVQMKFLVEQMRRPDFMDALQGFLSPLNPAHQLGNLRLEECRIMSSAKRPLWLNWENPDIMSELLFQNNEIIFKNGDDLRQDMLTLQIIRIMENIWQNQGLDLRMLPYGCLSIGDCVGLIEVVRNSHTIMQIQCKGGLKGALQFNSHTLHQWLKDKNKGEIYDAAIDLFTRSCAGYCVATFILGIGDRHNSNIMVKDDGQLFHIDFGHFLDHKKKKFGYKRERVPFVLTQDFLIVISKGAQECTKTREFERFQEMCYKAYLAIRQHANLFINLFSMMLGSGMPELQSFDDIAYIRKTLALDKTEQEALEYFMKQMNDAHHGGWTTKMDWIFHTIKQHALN
How it was run: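 Chemicals were first screened at 25 uM in duplicate, then hits were run as concentration series up to 50 uM. Enzyme activity was measured by fluorescence after mobility-shift separation, with loss of signal relative to DMSO taken as activity.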

Row | SMILES | outcome
8 | CN(C)C(=O)NC1(c2ccccc2)CCN(CC[C@@]2(c3ccc(F)c(F)c3)CN(C(=O)c3ccccc3)CCO2)CC1 | inactive
9 | O=C1c2c(O)cccc2Cc2cccc(O)c21 | inactive
10 | COc1ccc(OC(F)(F)F)cc1CN[C@H]1CCCN[C@H]1c1ccccc1 | inactive

These molecules were tested against human Protein Phosphatase, Mg2+/Mn2+ Dependent 1A (PPM1A), PPM1A (gene 5494) (UniProt P35813) (assay: NVS_ENZ_hPPM1A: NovaScreen (NVS) Enzymatic Assay for human Protein Phosphatase, Mg2+/Mn2+ Dependent 1A (PPM1A) (AID 2283198)).
human Protein Phosphatase, Mg2+/Mn2+ Dependent 1A (PPM1A), PPM1A (gene 5494), sequence (P35813 whole entry, looked up): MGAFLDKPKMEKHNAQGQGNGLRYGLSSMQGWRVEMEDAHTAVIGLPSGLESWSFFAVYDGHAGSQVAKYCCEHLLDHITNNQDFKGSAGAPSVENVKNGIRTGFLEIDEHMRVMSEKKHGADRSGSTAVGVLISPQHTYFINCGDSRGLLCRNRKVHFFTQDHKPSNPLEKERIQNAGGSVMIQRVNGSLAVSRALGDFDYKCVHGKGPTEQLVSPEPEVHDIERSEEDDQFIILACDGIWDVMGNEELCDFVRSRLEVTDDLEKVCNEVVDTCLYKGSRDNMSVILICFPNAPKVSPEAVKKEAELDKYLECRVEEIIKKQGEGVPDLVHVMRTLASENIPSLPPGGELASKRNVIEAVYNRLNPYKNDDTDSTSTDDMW
Experimental: NVS_ENZ_hPPM1A is a biochemical, single-readout assay that uses extracted gene-proteins in a cell-free assay. Measurements were taken 1 hour after chemical dosing in a 384-well plate.NVS_ENZ_hPPM1A is one of one assay component(s) measured or calculated from the NVS_ENZ_hPPM1A assay. It is designed to make measurements of enzyme activity, a form of enzyme reporter, as detected with fluorescence intensity signals by Fluorescence and electrophoretic mobility shift technology.Data from the assay component NVS_ENZ_hPPM1A was analyzed into 1 assay endpoint. This assay endpoint, NVS_ENZ_hPPM1A, was analyzed in the positive analysis fitting direction relative to DMSO as the negative control and baseline of activity. Using a type of enzyme reporter, loss-of-signal activity can be used to understand changes in the enzymatic activity as they relate to the gene PPM1A. Furthermore, this assay endpoint can be referred to as a primary readout, because this assay has produced multiple assay endpoints where this one serves a enzymatic activity function. To generalize the intended target to other relatable targets, this assay endpoint is annotated to the phosphatase intended target family, where the subfamily is serine/threonine phosphatase.
Binding assays used specific radioligands (tritiated, iodinated) with non-radioactive competitive displacement ligands in agonist or antagonist protocols (as indicated) and various reference compounds and inhibitors to titrate specific binding to receptors and transporters. Most enzyme assays (CYPs, kinases, phosphatases, proteases, HDACs) used recombinant protein and specific substrates (fluorescence mostly, some colorimetric and radioactive) and inhibitors, followed by a biochemical separation of substrate and product. All assays for the biochemical HTS were initially run in duplicate at a single concentration (10 uM for CYP450 assays and 25 uM for all others). Assay-chemical combinations meeting a pre-defined threshold (e.g., 30% inhibition and other criteria defined below) were then run in singleton concentration-response format with maximum concentration of 20 uM for CYPs and 50 uM for all others. Each assay was run with positive and negative controls, and concurrent controls on every plate. The follow-up (secondary) screen tested active chemical-pairs in concentration series, as well as a few additional assays not tested in the primary screen, some selected negative inactives, and several cases re-run in the concentration series for confirmatory purposes.

Row | SMILES | outcome
11 | CSc1ccc(Oc2ccc(S(N)(=O)=O)cc2CN(C)C)cc1C | inactive
12 | CC(=O)OC1CC(C)OC(C)O1 (stereo not given) | inactive
13 | CCCCCCCCCCCCCCCCO | inactive
14 | Cc1ccc(C(C)(C)C)c(O)c1 | inactive

Each molecule was assayed against human Protein Tyrosine Phosphatase Non-receptor Type 1 (PTPN1), PTPN1 (gene 5770) (UniProt P18031) (assay: NVS_ENZ_hPTPN1: NovaScreen (NVS) Enzymatic Assay for human Protein Tyrosine Phosphatase Non-receptor Type 1 (PTPN1) (AID 2283201)).
human Protein Tyrosine Phosphatase Non-receptor Type 1 (PTPN1), PTPN1 (gene 5770), sequence (P18031 whole entry, looked up): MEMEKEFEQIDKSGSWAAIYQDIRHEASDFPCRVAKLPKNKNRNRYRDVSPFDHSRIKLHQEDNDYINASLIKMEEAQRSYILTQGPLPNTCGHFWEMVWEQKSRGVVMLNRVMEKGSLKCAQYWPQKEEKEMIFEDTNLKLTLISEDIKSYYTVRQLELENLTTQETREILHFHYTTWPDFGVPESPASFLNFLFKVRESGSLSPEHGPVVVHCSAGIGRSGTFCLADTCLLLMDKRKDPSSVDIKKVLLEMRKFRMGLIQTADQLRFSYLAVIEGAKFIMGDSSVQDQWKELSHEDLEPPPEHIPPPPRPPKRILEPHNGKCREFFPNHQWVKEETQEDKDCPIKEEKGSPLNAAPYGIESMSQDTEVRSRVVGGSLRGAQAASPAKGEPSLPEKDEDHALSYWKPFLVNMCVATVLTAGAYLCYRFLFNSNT
How it was run: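 Chemicals were first tested in duplicate at 25 uM, and those passing threshold went on to singleton concentration series topping at 50 uM. Recombinant enzyme, specific substrate, product separated by mobility shift, fluorescence read at 1.33 h; activity loss relative to DMSO.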

Row | SMILES | outcome
15 | NCCOCCOCCN | inactive
16 | CCCCC(CC)COP(=O)(OCC(CC)CCCC)OCC(CC)CCCC (stereo not given) | inactive
17 | O=C(NS(=O)(=O)/C=C/c1cccs1)c1ccc(F)cc1Br | inactive

The molecules below were run against Tyrosine-protein phosphatase non-receptor type 11 (Homo sapiens) (UniProt Q06124) (assay: NVS_ENZ_hPTPN11: NovaScreen (NVS) Enzymatic Assay for human Protein Tyrosine Phosphatase Non-receptor Type 11 (PTPN11) (AID 2283202)).
Tyrosine-protein phosphatase non-receptor type 11 (Homo sapiens), sequence (Q06124 whole entry, looked up): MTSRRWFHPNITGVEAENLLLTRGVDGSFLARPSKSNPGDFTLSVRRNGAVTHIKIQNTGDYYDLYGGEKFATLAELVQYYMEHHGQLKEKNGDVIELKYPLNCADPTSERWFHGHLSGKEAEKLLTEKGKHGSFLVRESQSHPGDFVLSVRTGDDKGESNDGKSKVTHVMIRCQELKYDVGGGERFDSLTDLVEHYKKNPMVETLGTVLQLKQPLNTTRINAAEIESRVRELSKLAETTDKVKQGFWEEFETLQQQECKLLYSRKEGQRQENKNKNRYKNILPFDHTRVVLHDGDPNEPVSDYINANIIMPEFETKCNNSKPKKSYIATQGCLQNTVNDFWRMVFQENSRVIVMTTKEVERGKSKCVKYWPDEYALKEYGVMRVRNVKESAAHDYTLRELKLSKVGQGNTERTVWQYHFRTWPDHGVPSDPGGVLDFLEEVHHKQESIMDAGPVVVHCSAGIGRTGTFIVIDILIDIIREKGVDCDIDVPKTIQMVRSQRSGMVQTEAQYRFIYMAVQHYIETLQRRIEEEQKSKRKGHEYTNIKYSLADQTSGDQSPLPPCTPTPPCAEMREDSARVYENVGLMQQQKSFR
How it was run: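 Compounds first tested in duplicate at 25 uM; those reaching ~30% inhibition rerun in singleton concentration-response, top 50 uM. Phosphatase activity measured after 0.5 h by fluorescence with mobility-shift separation, relative to DMSO.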

Row | SMILES | outcome
18 | CCN(CC)CCOc1ccc(C(=C(Cl)c2ccccc2)c2ccccc2)cc1 | inactive
19 | CN(C)C(=O)NC1(c2ccccc2)CCN(CC[C@@]2(c3ccc(F)c(F)c3)CN(C(=O)c3ccccc3)CCO2)CC1 | inactive
20 | CC(C)NCC(O)c1ccc(O)c(O)c1 (stereo not given) | inactive
